Measurements as given in PubChem BioAssay (NCI).
Compounds without any hit were thinned out: in the full panel of roughly 83,000, 20% have a hit.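 The test compound was applied at a single concentration to cells in 96-well plates for 48 hours, and percent growth was recorded.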 The source made the active and inactive calls. Rule for the calls: active = growth percent below 10; inactive = the rest.

Columns and labels:
Assay in all cases: NCI-60 one-dose screen, 48 h (100 = growth as untreated, 0 = no growth, -100 = all killed)
Conditions in all cases: 10 µM unless noted
[1] = tested on: DU-145 prostate
[2] = tested on: K-562 leukemia
[3] = tested on: MALME-3M melanoma
[4] = tested on: MDA-MB-231 breast
[5] = tested on: RXF 393 renal
[6] = tested on: SF-268 CNS
[7] = tested on: SF-295 CNS
[8] = tested on: SF-539 CNS
[9] = tested on: UACC-257 melanoma
[10] = tested on: M14 melanoma
[11] = tested on: HCT-15 colon
[12] = tested on: HT29 colon
[13] = tested on: SNB-75 CNS
[14] = tested on: SNB-19 CNS
[15] = tested on: U251 CNS
[16] = tested on: PC-3 prostate
[17] = tested on: SK-MEL-5 melanoma
[18] = tested on: UACC-62 melanoma
[19] = tested on: SK-MEL-28 melanoma
[20] = tested on: LOX IMVI melanoma

Measured: growth

N=C(N)c1ccc(-c2ccc(-c3ccc(Cl)cc3Cl)o2)nc1
inactive: [1] 24.1% | [3] 90% | [5] 64.4% | [6] 80.1% | [8] 42.6% | [9] 91.4% | [10] 70.2% | [14] 48.6% | [16] 56.2% | [17] 87% | [18] 101% | [19] 80.9%
active: [2] 1.13% | [4] -38% | [7] -62.8% | [11] 2.86% | [12] -23.8% | [13] -20% | [15] -37.3%

COc1ccc(/C=C(\C#N)n2nnc3cc(F)c(F)cc32)c(OC)c1OC
inactive: [1] 24.5% | [2] 23% | [3] 93.4% | [4] 61.7% | [5] 41.1% | [6] 83.5% | [7] 105% | [8] 92.1% | [9] 64.4% | [10] 72.7% | [11] 43.7% | [12] 64.5% | [13] 82% | [14] 82.9% | [15] 73.9% | [16] 57.9% | [17] 60.5% | [18] 58.6% | [19] 77.3%

C=C1c2c(C)nn(-c3ccc(O)cc3)c2N(C)C23C[C@@H]1C1(C)c4c(C)nn(-c5ccc(O)cc5)c4N(C)C(C)(C[C@H]12)C3 (some centres undefined)
inactive: [1] 45% | [2] 18.1% | [3] 58.7% | [4] 14.8% | [5] 19.9% | [6] 48% | [7] 26.9% | [8] 23.7% | [9] 29.1% | [10] 15.5% | [11] 11.1% | [12] 17.5% | [13] 64.2% | [14] 48.7% | [15] 33% | [16] 12.8% | [17] 11.4% | [18] 32.7% | [19] 42.6%

CCCc1nc2ccccn2c1Nc1ccc(C(=O)NO)cc1
inactive: [1] 88.3% | [2] 89.5% | [3] 86.7% | [4] 111% | [5] 96% | [6] 94.2% | [7] 93.8% | [8] 99.3% | [9] 76.1% | [10] 89.6% | [11] 89.8% | [12] 92.7% | [13] 82.2% | [14] 85% | [15] 95.9% | [16] 83% | [17] 101% | [18] 82.7% | [19] 95.7%

O=S(=O)(Nc1ccsc1-c1nc(-c2ccccc2)no1)c1cc(Cl)cc(Cl)c1
inactive: [1] 101% | [2] 105% | [3] 99.6% | [4] 102% | [5] 101% | [6] 92.8% | [7] 98.3% | [8] 91.4% | [9] 85.8% | [10] 92.1% | [11] 91.9% | [12] 98.5% | [13] 73% | [14] 98.8% | [15] 97.8% | [16] 86.7% | [17] 93.5% | [18] 83.6% | [19] 88.2%

C[C@@H]1CC[C@@H]2[C@@H]1[C@H](OC(=O)c1ccc3ccccc3c1)[C@]1(C3CCCCC3)C[C@@H](OC(=O)CO)[C@@]2(C)O1
active: [5] 8.34%
inactive: [1] 72.1% | [2] 39.6% | [3] 99.9% | [4] 63.1% | [6] 31.4% | [7] 68.2% | [8] 90.2% | [9] 63.3% | [10] 61.4% | [11] 40.9% | [12] 20.7% | [13] 64.9% | [14] 84.1% | [15] 48.9% | [16] 22.2% | [17] 88.6% | [18] 73.6% | [19] 70.2%

CN(C)c1ccc(/C=N/NC(=O)COc2cc(=O)n(C)c3ccccc23)cc1
inactive: [1] 110% | [2] 103% | [3] 98.4% | [4] 97.1% | [5] 93.4% | [6] 105% | [7] 102% | [8] 100% | [9] 112% | [10] 101% | [11] 104% | [12] 108% | [13] 76.8% | [14] 88.4% | [15] 104% | [16] 101% | [17] 101% | [18] 88.5% | [19] 109%

Cc1cnc(Nc2ccc(OCCN3CCCC3)cc2)nc1NCc1ccco1
inactive: [1] 83.8% | [2] 12.9% | [3] 105% | [4] 55.6% | [5] 48% | [6] 68.5% | [7] 84% | [8] 68.7% | [9] 96% | [10] 96.3% | [11] 74.6% | [12] 50.7% | [13] 33.3% | [14] 94.4% | [15] 65.8% | [16] 72% | [17] 81.7% | [18] 86.9% | [19] 103%

C=C(C)[C@@H]1CC[C@]2(CN)CC[C@]3(C)[C@H](CC[C@@H]4[C@@]5(C)CCC(N)[C@@](C)(CO)[C@@H]5CC[C@]43C)[C@@H]12 (some centres undefined)
inactive: [5] 58.4% | [7] 87.8% | [13] 75.6%
active: [1] -38.1% | [2] -69.8% | [3] -85.9% | [4] -80.9% | [6] -79.5% | [8] -72.6% | [9] -88.7% | [10] -81.8% | [11] -47.6% | [12] -60.6% | [14] -10.5% | [15] -93.8% | [16] 6.4% | [17] -97.2% | [18] -79.6% | [19] -94.2%

CCCCN1CCN(c2ccc3nc(-c4ccc5nc(-c6cc(OC)c(OC)c(OC)c6)[nH]c5c4)[nH]c3c2)CC1
active: [5] -43.4%
inactive: [1] 91.6% | [2] 30.8% | [3] 21.1% | [4] 78.9% | [6] 71.8% | [7] 58.6% | [8] 61.1% | [9] 87.9% | [10] 59% | [11] 99.2% | [12] 56% | [13] 38.7% | [14] 71.9% | [15] 56.3% | [16] 57.4% | [17] 44.8% | [18] 39.5% | [19] 66.3%

O=C(c1ccccc1)c1ccc(N2C(=O)C3C4c5ccccc5C(/C=C/C(=O)c5ccccn5)(c5ccccc54)C3C2=O)cc1 (centres undefined)
active: [3] -18.2% | [4] -8.96% | [5] -48.5% | [8] -10.9% | [11] -21.7% | [12] 9.38% | [15] 2.15% | [20] -76.6%
inactive: [1] 21.4% | [2] 15.9% | [6] 43.4% | [7] 10.8% | [9] 43.6% | [10] 21.3% | [13] 46.7% | [14] 28.2% | [16] 28.4% | [17] 49.7% | [19] 13.4%

O=C(Nc1ccccn1)[C@H](O)[C@@H](O)C(=O)N1CCOCC1
inactive: [1] 106% | [2] 115% | [3] 114% | [4] 100% | [5] 119% | [6] 106% | [7] 109% | [8] 107% | [9] 101% | [10] 103% | [11] 107% | [12] 104% | [13] 121% | [14] 102% | [15] 96.1% | [16] 94% | [17] 99.3% | [20] 104% | [19] 114%

Cc1cc(N(CCCNc2ccnc3cc(Cl)ccc23)Cc2ccccn2)nc(N2CCOCC2)n1
inactive: [1] 113% | [2] 67.8% | [3] 89.8% | [4] 95.2% | [5] 77.3% | [6] 83.3% | [7] 92.9% | [8] 91.4% | [9] 101% | [10] 95.7% | [11] 87.3% | [12] 56% | [13] 69.2% | [14] 93.9% | [15] 94.8% | [16] 74% | [17] 105% | [18] 106% | [19] 106%

Cc1cc(-c2ccc(N(C)C)cc2)c2sc(=O)[nH]c2n1
inactive: [1] 98.8% | [2] 24.5% | [3] 71.1% | [4] 71.4% | [5] 51.2% | [6] 69.5% | [7] 48.6% | [8] 52.9% | [9] 81.4% | [10] 44.5% | [11] 29.4% | [12] 70% | [13] 53.2% | [14] 55.7% | [15] 50.2% | [16] 80.8% | [17] 33.3% | [18] 42.5% | [19] 69%

CCOc1cc(C2C(Cl)C(=O)N2n2cnnc2)ccc1O (centres undefined)
inactive: [1] 110% | [2] 104% | [3] 99.5% | [4] 106% | [5] 93.4% | [6] 92.4% | [7] 105% | [8] 101% | [9] 88.9% | [10] 95.4% | [11] 103% | [12] 96.9% | [13] 72.5% | [14] 102% | [15] 98.5% | [16] 91.1% | [17] 106% | [20] 101% | [19] 105%

Cc1cc(-c2ccccc2)cc(SC#N)[n+]1[O-]
inactive: [1] 46.6% | [2] 16% | [3] 59.3% | [4] 52.7% | [5] 49.6% | [6] 43.3% | [7] 23.2% | [8] 43.5% | [9] 59.2% | [10] 19.3% | [11] 24.7% | [12] 50.6% | [13] 78.5% | [14] 41.2% | [15] 24.1% | [16] 38.7% | [17] 32.6% | [18] 28.8% | [19] 45.1%
